Screens deposited in PubChem BioAssay by several laboratories.
Only some compounds are listed: those with a hit (about 12% of all), similar ones and a draw of the others.
Ins promoter up: insulin promoter activators in MIN6 cells, imaging, high-content screening, mouse beta cells. AID 1625, 2009. z-score at 5 µM. 190,000 tested, 0.3% active. MIN6 insulin promoter-GFP reporter; stronger effect = higher value;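 active = z-score above 3 at 5 µM with at least 500 cells counted in the well; inconclusive = wells under 500 cells, flagged as cytotoxic or low count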
WT yeast gro inh: growth inhibition of WT strain, primary screen, mitochondrial fusion inhibitor project, WT and mutant strains, chemical genetic; 190,000 tested, 2.1% active; mitochondrial fusion phenotypic screen; inhibition, % at 10 µM; in the data active = inhibition above about 58%; tested in S. cerevisiae
KCC2 mod: KCC2 cotransporter modulators, thallium flux, primary screen, cell-based, HEK293 KCC2, FluoZin-2 fluorescence, MLSMR | 190,000 tested, 2.2% active | AID 1456, 2008 | Solute carrier family 12 member 5 (Homo sapiens), Q9H2X9 | B-score of Tl+ flux slope (higher = more flux/activation; lower = inhibition) at 10 µM | KCC2 cells, thallium flux FluoZin-2 fluorescence;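 active = thallium flux slope and its plate-corrected score both differing from the plate sample mean at a set confidence after two filtering rounds, in either direction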;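 also: slope of fluorescence scaled to starting intensity during 10 to 20 s after thallium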
INS promoter inh: inhibitors of insulin promoter-driven GFP, primary screen, imaging, TRM-6 cells (human fetal islet line), eGFP reporter, cell count; AID 1273, 2008; inhibition, % at 2 µM; 130,000 tested, 0.9% active; reporter expression induced with tamoxifen;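 active = inhibition above the mean plus 3 SD, with well images judged a real hit on visual review, cut at about 60% in these data, passing the limit was not always enough; inconclusive = inhibition over the cutoff but images rejected on review; inactive = inhibition not above the cutoff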
L major viab: Leishmania major promastigote growth inhibition, primary screen | 200,000 tested, 9% active | Leishmania major promastigotes, resazurin fluorescence viability | AID 1063, 2008 | inhibition, % at 10 µM; in the data active = inhibition above about 50%;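 also: promastigotes grown with compound for 44 hours at 28 °C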
ROMK primary: ROMK potassium channel modulators, primary screen, cell-based, thallium flux, MLSMR library; 130,000 tested, 2% active; Tet-inducible ROMK, thallium flux fluorescence; actives lie on both sides; B-score at 10 µM; ATP-sensitive inward rectifier potassium channel 1 (Homo sapiens), P48048;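 active = signal ratio slope over the read window, or its plate-corrected B-score, at least 3 SD from the plate mean, either direction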;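 also: B-score of the F/F0 ratio slope over 7 to 12 s after thallium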
KCC2 secondary: KCC2 modulators in sodium-free buffer, confirmation, cell-based, HEK293 KCC2, thallium flux, secondary assay; shares compounds with KCC2 mod; FluoZin2 fluorescence; stronger effect = higher value; normalised thallium flux (F/F0 slope) at 10 µM; 3,700 tested, 15% active;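 active = thallium flux slope above the same plate's solvent-only control mean plus 3 SD; inconclusive = the two replicate wells disagree; inactive = no significant difference from solvent-only control wells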
KCC2 bumet counter: thallium flux persisting under bumetanide in KCC2 cells, confirmation, counter-screen for KCC2 modulator project, cell-based, HEK293 KCC2, FluoZin2, secondary assay 3; shares compounds with KCC2 mod; HEK293-KCC2 + bumetanide/ouabain; stronger effect = higher value; normalized thallium flux at 10 µM; 3,700 tested, 49% active;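 active = thallium entry rate above the same plate's blocked-transporter control wells by more than 3 SD; inconclusive = the two repeat wells disagree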;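 also: raw slope of fluorescence over initial fluorescence between 10 and 20 s after thallium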
KCC2 sec2: KCC2 modulators without ouabain present, confirmation, cell-based, HEK293 KCC2, thallium flux, FluoZin2, secondary assay 2; shares compounds with KCC2 mod; thallium flux FluoZin2 fluorescence; actives lie on both sides; F/F0 rise rate, 10–20 s post-thallium; normalized thallium flux at 10 µM; 3,700 tested, 23% active; AID 1715, 2009;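 active = thallium flux slope more than 3 SD above or below the plate's solvent-only control mean, mostly below; inconclusive = the two repeat wells disagreed; inactive = no significant shift from solvent-only controls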;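 also: raw slope with 0.1% DMSO as baseline and bumetanide as block control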
HEK293 Tl flux: thallium flux modulation in parental HEK cells, confirmation, counter-screen for KCC2 modulator project, cell-based, counterscreen 1 | HEK293 parental cells, thallium flux FluoZin2, ouabain; baseline-ratio fluorescence slope, 10–20 s after thallium | thallium flux rate (normalised fluorescence) at 10 µM | shares compounds with KCC2 mod | 3,700 tested, 46% active | AID 1716, 2009;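 active = thallium flux rate significantly above the same plate's solvent-only control wells, beyond their mean plus 3 SD; inconclusive = the two replicate wells gave conflicting results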
KCC2 ouabain: KCC2 inhibitors and activators, ouabain retest, confirmation, HEK-KCC2 cells; shares compounds with KCC2 mod; HEK293-KCC2, thallium flux FluoZin2 fluorescence; bidirectional: low = inhibitor, high = activator; raw Tl+ flux slope (below DMSO = inhibition, above = activation) at 10 µM; 3,700 tested, 48% active; AID 1717, 2009;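 active = thallium flux slope beyond 3 SD from same-plate DMSO control mean in most replicates, usually higher, sometimes lower; inconclusive = repeat tests gave conflicting results; inactive = no significant difference from controls in most replicates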;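 also: slope of initial-normalized fluorescence between seconds 10 and 20 after thallium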
HEK293 Tl flux2: native HEK Tl+ uptake effects, second counter-screen – HEK cells, counterscreen 2, counter-screen for KCC2 modulator project, confirmation | shares compounds with KCC2 mod | 3,700 tested, 33% active | HEK293 parental, thallium flux FluoZin-2 fluorescence slope | thallium flux slope at 10 µM | AID 1718, 2009;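 active = thallium flux slope above the same plate's solvent-control mean plus 3 SD in both duplicate wells; inconclusive = duplicate wells that disagreed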;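 also: run without ouabain in cells lacking the KCC2 cotransporter; slope of fluorescence scaled to its starting value between 10 and 20 s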
An asterisk follows results filed as active; i = inactive; ? = inconclusive; nt = not tested or not shown.

SMILES	Ins promoter up	WT yeast gro inh	KCC2 mod	INS promoter inh	L major viab	ROMK primary	KCC2 secondary	KCC2 bumet counter	KCC2 sec2	HEK293 Tl flux	KCC2 ouabain	HEK293 Tl flux2
COCC(C)n1c(C)cc(C(=O)CSc2ccc(NC(C)=O)cc2)c1C (stereo not given)	nt	-15.4	-5.84*	51.4	15.0	-0.836	0.00816	0.00564	0.0346	0.00787	0.0198	0.0123
CC1CCN(CCCn2c(=S)[nH]c3c(sc4ccccc43)c2=O)CC1	nt	-12.9	19.5*	nt	25.6	0.826	0.00636	0.0148*	0.0356	0.0164*	0.0264*	0.0179*
O=C(Cn1nnc2ccccc2c1=O)Nc1ccc(S(=O)(=O)N2CCOCC2)cc1	0.15	-14.2	0.44	nt	4.3	0.382	nt	nt	nt	nt	nt	nt
O=C(Cc1coc(-c2ccc(F)cc2)n1)Nc1ccccc1	0.15	3.3	-3.84*	3.9	-0.1	nt	0.0105	0.00568	?	0.00681	0.0355*	0.00978
COn1c(C)c(C(C)=O)c2c3nonc3ccc21	-0.57	-44.6	-0.851	12.1	-0.6	-0.953	nt	nt	nt	nt	nt	nt
CCCN(CCC)C1CC(=O)N(Cc2ccccc2)C1=O (stereo not given)	0.43	-11.7	0.368	-181.5	5.3	-0.979	nt	nt	nt	nt	nt	nt
O=C(COc1ccc2ccccc2c1Br)Nn1cnnc1	-0.96	-8.8	-4.67*	61.9	-8.8	0.322	0.0066	?	0.0251*	0.00788	?	0.0112
COc1ccc(-c2csc(NC(=S)NC(=O)c3ccco3)n2)cc1	-0.48	0.0	nt	-26.7	-4.5	-0.0945	0.00712	0.0158*	0.0428*	0.0238*	0.0281*	0.0231*
CCOc1ccc(NC(=S)NNC(=S)Nc2cccc(C(F)(F)F)c2)cc1	0.01	nt	-1.94	nt	nt	nt	nt	nt	nt	nt	nt	nt
COC(=O)c1cccnc1NC(=S)NC1CCCCC1	nt	7.6	121*	nt	-3.5	1.76	0.0117*	0.128*	0.0977*	0.105*	0.0976*	0.103*
O=C(/C=C/c1ccc(F)cc1)NC(=S)N1CCN(Cc2ccccc2)CC1	-1.24	nt	40*	nt	nt	nt	0.00633	0.0421*	0.0321	0.0303*	0.0307*	0.0256*
CCCCCn1nnc2c(=O)oc3ccccc3c21	0.17	1.5	nt	nt	-6.3	nt	0.0141	0.00446	0.0228*	0.00529*	0.0105*	?
COCc1nnc(NC(=O)CSc2ccccc2)s1	nt	-2.4	-4.81*	14.3	-4.2	-0.562	0.00803	0.00568	0.0365	0.0044	0.0212	0.0111
O=C(Nc1ncc2c(n1)-c1ccccc1CC2)c1cccc(Cl)c1	nt	9.3	-4.4*	nt	11.7	nt	0.00653	0.00447	0.0223*	0.00624	0.0135*	0.00871
COc1ccccc1-c1nnc(NC(=O)c2ccc(S(=O)(=O)N(C)C)cc2)o1	-1.1	3.4	-0.0533	nt	14.8	nt	nt	nt	nt	nt	nt	nt
Cc1ccc(S(=O)(=O)Nc2cccc3cccnc23)cc1	-0.14	53.1	13.4*	12.3	99.6*	0.0323	?	0.0661*	0.0323	0.02*	0.0348*	?
O=S(=O)(NCCc1ccccc1F)c1cccc(S(=O)(=O)N2CCOCC2)c1	0.44	-7.2	nt	nt	1.1	nt	0.00607	0.00536	0.0262*	0.00721	?	0.0104
CC[C@H](CO)Nc1nc(Nc2cccc(Cl)c2)c2ncn(C(C)C)c2n1	1.24	nt	-2.62*	nt	nt	nt	0.0168	0.00469	?	0.00708	0.0146	0.0105
COC(=O)CSc1ccnc2cc(Cl)ccc12	0.08	nt	-3.19*	nt	nt	0.000679	0.0096	?	0.0337	0.00343	0.0179	0.0116
CCc1cccc(OCCN2CCCC2)c1	-0.1	-5.3	1.04	0.0	32.0	0.263	nt	nt	nt	nt	nt	nt
OCC1CCCN(C(=S)Nc2ccc(Oc3ccccc3)cc2)C1 (stereo not given)	-0.16	12.2	-2.49	nt	-2.9	0.522	nt	nt	nt	nt	nt	nt
S=c1[nH]nc(-c2cccs2)n1C1CCCCC1	0.9	nt	11.5*	nt	nt	nt	0.011	0.0158*	0.0359	0.0132*	0.0257*	?
CC(C)CCn1c(=S)[nH]c2ncccc2c1=O	-0.11	10.9	50.6*	50.0	-5.6	nt	0.0116*	0.08*	0.0755*	0.0666*	0.0727*	0.0593*
COc1ccc(NC2=NC(=S)N(c3cccc(C)c3)C23CCCCC3)cc1	-0.48	8.7	7.3*	0.0	-5.2	nt	0.0107	0.016*	0.0344	0.0111*	?	0.0106
COc1ccc2nc3c(c(-c4ccccc4)c2c1)CCC3	-1.81	41.2	-1.27	19.1	9.9	-0.495	nt	nt	nt	nt	nt	nt
COc1ccc(NC(=O)/C(=C/c2ccc(OC(C)=O)c(OC)c2)NC(C)=O)cc1	0.05	-6.2	0.997	-7.4	0.7	1.09	nt	nt	nt	nt	nt	nt
O=C(NNC(=O)c1ccc2c(c1)OCO2)NC1CCCCC1	0.38	-29.9	-0.781	nt	-5.3	nt	nt	nt	nt	nt	nt	nt
O=C(CCSc1nc(-c2ccco2)cc(C(F)(F)F)n1)N1CCN(c2ccccn2)CC1	0.4	28.9	2.19	-24.1	-2.0	-0.821	nt	nt	nt	nt	nt	nt
COC(=O)c1sc(-c2ccc(Cl)cc2)cc1NC(=O)/C=C/C(=O)O	0.05	nt	-4.14*	nt	nt	1.19	0.00955	0.00797*	0.0297	0.00752	0.014*	0.0119
CSCCC(NS(=O)(=O)c1cccs1)C(=O)NCc1ccc(C)cc1 (stereo not given)	1.33	14.3	-0.0982	-28.6	0.5	-0.718	nt	nt	nt	nt	nt	nt
